# Data from PubChem BioAssay (NCATS).
# Records with an inconclusive call do not appear. Entries that show only a call come without a potency. Calls of active or inactive are those of the source. The call rests on the fitted dose curve; in most records, active means well fitted curve in the direction sought with a large enough effect; inconclusive means small, poorly fitted or top-dose-only effect, or another doubt; inactive means no such curve, though single readings can be large; an effect the other way counts as inactive or inconclusive.
# What was measured:
# [1] = biological target: Cytochrome P450 2C9 (Homo sapiens) (UniProt P11712); experiment: qHTS Assay for Inhibitors and Substrates of Cytochrome P450 2C9 (AID 883); further: nearly all actives have a fitted effect of over 60% in size
# Sequence of Cytochrome P450 2C9 (Homo sapiens) (P11712 whole entry, looked up): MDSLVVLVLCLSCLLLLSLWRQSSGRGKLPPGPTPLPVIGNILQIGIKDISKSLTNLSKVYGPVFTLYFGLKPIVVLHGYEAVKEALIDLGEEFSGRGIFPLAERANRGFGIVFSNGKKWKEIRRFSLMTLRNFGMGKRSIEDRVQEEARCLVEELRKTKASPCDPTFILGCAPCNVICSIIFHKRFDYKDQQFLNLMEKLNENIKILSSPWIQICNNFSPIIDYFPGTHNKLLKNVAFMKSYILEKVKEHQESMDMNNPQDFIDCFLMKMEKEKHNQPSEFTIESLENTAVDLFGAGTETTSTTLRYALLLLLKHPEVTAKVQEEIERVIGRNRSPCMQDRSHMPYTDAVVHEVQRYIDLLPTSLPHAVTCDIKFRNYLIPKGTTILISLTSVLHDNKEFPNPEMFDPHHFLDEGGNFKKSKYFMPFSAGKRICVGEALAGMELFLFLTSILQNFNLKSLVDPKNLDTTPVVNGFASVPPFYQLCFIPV
# In short: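 CYP2C9 deoxyluciferin hydroxylation, 37C, 60 min with NADPH regeneration; 10nM enzyme, 100uM Luciferin-H (KM). Glo detection reagent stopped reaction; luminescence normalized to sulphaphenazole (57uM) full inhibition.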
# [2] = biological target: Cytochrome P450 2D6 (Homo sapiens) (UniProt P10635); experiment: qHTS Assay for Inhibitors and Substrates of Cytochrome P450 2D6 (AID 891);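 further: luciferin methyl ether substrate demethylated by CYP2D6 with NADPH regeneration; nearly all actives have a fitted effect of over 60% in size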
# Sequence of Cytochrome P450 2D6 (Homo sapiens) (P10635 whole entry, looked up): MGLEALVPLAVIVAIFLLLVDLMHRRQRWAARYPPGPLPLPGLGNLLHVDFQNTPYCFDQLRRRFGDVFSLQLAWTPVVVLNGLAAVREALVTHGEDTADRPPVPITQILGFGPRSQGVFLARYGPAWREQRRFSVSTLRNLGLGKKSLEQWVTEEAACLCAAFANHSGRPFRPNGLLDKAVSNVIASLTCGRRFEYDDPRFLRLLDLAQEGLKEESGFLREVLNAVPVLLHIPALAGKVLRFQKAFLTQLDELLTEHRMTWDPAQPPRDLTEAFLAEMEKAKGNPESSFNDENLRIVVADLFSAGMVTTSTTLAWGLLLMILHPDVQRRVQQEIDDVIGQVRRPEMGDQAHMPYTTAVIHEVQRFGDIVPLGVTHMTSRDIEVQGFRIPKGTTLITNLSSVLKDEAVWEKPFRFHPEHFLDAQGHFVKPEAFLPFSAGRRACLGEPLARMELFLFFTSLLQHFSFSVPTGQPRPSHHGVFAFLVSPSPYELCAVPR
# In short: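 Luminescent read-out of luciferin formed by 5 nM human CYP2D6 demethylating 30 uM Luciferin-ME EGE (Km level) over 60 min at room temperature after NADPH regeneration addition. Data normalized to full inhibition by 1.43 uM quinidine.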
# [3] = biological target: Cytochrome P450 2C19 (Homo sapiens) (UniProt P33261); experiment: qHTS Assay for Inhibitors and Substrates of Cytochrome P450 2C19 (AID 899); further: nearly all actives have a fitted effect of over 60% in size; further: potency means the concentration at half of the fitted maximal effect
# Sequence of Cytochrome P450 2C19 (Homo sapiens) (P33261 whole entry, looked up): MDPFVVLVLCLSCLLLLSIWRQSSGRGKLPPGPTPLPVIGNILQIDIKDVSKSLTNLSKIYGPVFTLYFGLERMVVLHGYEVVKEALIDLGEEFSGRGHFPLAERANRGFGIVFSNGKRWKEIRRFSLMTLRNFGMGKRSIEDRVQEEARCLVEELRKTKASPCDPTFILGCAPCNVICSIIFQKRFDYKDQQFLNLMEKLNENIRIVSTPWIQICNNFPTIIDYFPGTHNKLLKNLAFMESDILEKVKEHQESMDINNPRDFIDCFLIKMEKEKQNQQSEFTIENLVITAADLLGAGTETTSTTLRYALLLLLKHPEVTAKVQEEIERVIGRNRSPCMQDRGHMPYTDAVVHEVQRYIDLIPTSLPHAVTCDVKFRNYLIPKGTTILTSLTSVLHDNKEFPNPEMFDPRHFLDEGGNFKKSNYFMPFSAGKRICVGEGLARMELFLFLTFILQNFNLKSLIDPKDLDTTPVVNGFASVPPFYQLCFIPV
# In short: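 In 50mM KPO4, the reaction held 5nM enzyme and KM-level (10uM) Luciferin-H EGE; it ran 60 min at 37C after NADPH regeneration and a 10 min compound preincubation. Luminescence values were scaled to 57uM ketoconazole as complete inhibition.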
# [4] = biological target: Cytochrome P450 3A4 (Homo sapiens) (UniProt P08684); experiment: qHTS Assay for Activators of Cytochrome P450 3A4 (AID 885); further: nearly all actives have a fitted effect of over 65% in size
# Sequence of Cytochrome P450 3A4 (Homo sapiens) (P08684 whole entry, looked up): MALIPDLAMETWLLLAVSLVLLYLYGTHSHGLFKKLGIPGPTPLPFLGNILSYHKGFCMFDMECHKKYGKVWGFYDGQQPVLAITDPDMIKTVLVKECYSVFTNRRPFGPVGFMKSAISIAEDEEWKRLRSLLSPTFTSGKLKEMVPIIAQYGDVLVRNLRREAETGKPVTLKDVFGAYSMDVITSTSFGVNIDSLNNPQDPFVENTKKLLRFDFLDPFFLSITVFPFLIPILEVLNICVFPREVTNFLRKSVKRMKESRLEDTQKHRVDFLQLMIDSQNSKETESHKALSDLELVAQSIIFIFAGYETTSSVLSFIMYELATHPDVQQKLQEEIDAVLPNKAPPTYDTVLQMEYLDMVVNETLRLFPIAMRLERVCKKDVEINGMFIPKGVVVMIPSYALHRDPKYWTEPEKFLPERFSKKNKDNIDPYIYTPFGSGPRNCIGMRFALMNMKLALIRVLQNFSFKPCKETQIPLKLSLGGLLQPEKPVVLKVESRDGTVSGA
# In short: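 Human CYP3A4 dealkylates Luciferin-PPXE to luciferin, which luciferase detection converts to light. Substrate was at its KM (25uM), buffer 200mM KPO4, reaction 60 min at RT.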
# [5] = Confirmation and Secondary Assay for Modulators of Hemoglobin Beta Chain Splicing at IVS2 654 locus (AID 910);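 further: per-well total GFP intensity by laser scanning cytometry after 2-day treatment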
# In short: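 HeLa cells stably carrying EGFP interrupted by mutant beta-globin IVS2-654 intron (CMV-driven) were treated with compound for 2 days at 37C; corrected splicing was scored as total peak GFP intensity per well (488 nm excitation, 500-520 nm emission).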
# [6] = Confirmation and Secondary Assay for Modulators of Hemoglobin Beta Chain Splicing at IVS2 705 locus (AID 930);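 further: HeLa cells stably expressing the EGFP-705 splicing reporter; GFP fluorescence per well restored by corrected splicing of the IVS2-705 intron in EGFP; series mostly up to about 46 µM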
# In short: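 HeLa IVS2-705 EGFP reporter cells, 500/well, compound 2 d at 37C; correct splicing yields fluorescent EGFP. Control: 500 nM antisense PNA. Read-out: total peak GFP intensity.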
# [7] = biological target: Cytochrome P450 3A4 (Homo sapiens) (UniProt P08684); experiment: qHTS Assay for Inhibitors and Substrates of Cytochrome P450 3A4 (AID 884); further: nearly all actives have a fitted effect of over 50% in size; further: potency means the concentration at half of the fitted maximal effect
# In short: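 Luminescent readout of luciferin produced by CYP3A4 (20 nM) dealkylation of Luciferin-PPXE, 25 uM (its KM). NADPH-driven reaction ran 60 min at RT after 10 min compound preincubation; data scaled to 57 uM ketoconazole as 100% inhibition.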
smiles,measurement,setting,value
N=c1ccn2c(n1)O[C@H]1[C@H](O)[C@@H](CO)O[C@H]12,Potency,[1],inactive
same,Potency,[2],inactive
same,Potency,[3],inactive
CC(N)C(=O)OC(C)(C)Cc1ccc(Cl)cc1 (centres undefined),Potency,[4],inactive
same,outcome,[5],inactive
same,outcome,[6],inactive
Cc1ccc(C(=O)c2ccc(CC(=O)O)n2C)cc1,Potency,[7],inactive
same,outcome,[5],inactive
same,outcome,[6],inactive
Nc1cc(-c2ccncc2)c[nH]c1=O,Potency,[4],inactive
same,Potency,[3],5.01 µM (active)
same,outcome,[5],inactive
same,outcome,[6],inactive
C=C[C@@H]1CN2CC[C@@H]1C[C@H]2[C@H](O)c1ccnc2ccc(OC)cc12,Potency,[1],inactive
O=C(/C=C/c1ccc(O)c(O)c1)OCCc1ccccc1,Potency,[4],inactive
same,outcome,[5],inactive
same,outcome,[6],inactive
Cc1c(N)c(=O)n(-c2ccccc2)n1C,outcome,[5],inactive
same,outcome,[6],inactive
O=c1cc(-c2ccccc2)oc2c(O)c(O)ccc12,Potency,[4],inactive
same,outcome,[5],inactive
same,outcome,[6],inactive
O=C(Nc1ccncc1)c1cc([N+](=O)[O-])ccc1Cl,Potency,[7],1.26 µM (active)
same,Potency,[4],inactive
